Measured values reported in PubChem BioAssay (NCATS).
Values joined by “and” are separate entries in the source; they are usually repeats but may differ in a detail not shown here. Identical values can stand only once. Results filed as inconclusive are left out. Active and inactive are the calls of the source. Unless noted, calls follow the shape of the dose curve; as a rule, active = well fitted curve in the direction sought with a large enough effect; inconclusive = small, poorly fitted or top-dose-only effect, or another doubt; inactive = no such curve, though single readings can be large; an effect the other way counts as inactive or inconclusive.

How the values were obtained:
[1] = qHTS Assay for Identifying Gametocytocidal Compounds (AID 743244);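 also: % is scaled to controls: 0 for no effect and ±100 for the full control effect; actives lower the fluorescent signal which means gametocytes are killed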; settings: P. falciparum 3D7 stage III-V gametocytes, alamarBlue, 72 h; max response: hits give low values
Procedure, shortened: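 In this qHTS viability screen, late-stage 3D7 gametocytes are incubated with compound for 72 h, then with alamarBlue for 24 h; reduced resorufin fluorescence marks killing.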

[2] = qHTS assay for measurement of the activity of small molecule inhibitors on Zika virus induced Caspase-3 activity in human iPSC derived neural progenitor cells (hNPCs) (AID 1224857); also: % of control where 0% means no effect; nearly all actives have a fitted effect of over 65% in size
Procedure, shortened: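 In medium with heparin 2 ug/ml and cyclopamine 2 uM, hNPCs (350 cells/well) received compound for one hour and then Zika virus at 2 FFU/cell; caspase activity was measured by Caspase-Glo 3/7 luminescence 6 h post-infection.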

[3] = qHTS assay for measurement of the activity of small molecule inhibitors on Zika virus induced Caspase-3 activity in human astrocytoma cells (AID 1224859);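 also: plate controls were ZIKV-infected untreated cells for no effect and uninfected cells for full effect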
Procedure, shortened: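 A cell-based luminescent caspase-3/7 assay used SNB-19 cells infected with ZIKV (2 FFU/cell) for 6 h following 1 h compound pretreatment.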

[4] = qHTS assay to identify small molecule inhibitors of chordoma cells - UCH-1 (AID 1259355); also: % is scaled to controls: 0 for no effect and ±100 for the full control effect; nearly all actives have a fitted effect of over 55% in size
Procedure, shortened: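 Luminescent ATP read-out (CellTiter-Glo, 30min at room temperature) measured viability of UCH-1 cells exposed for 48hr to test drugs at 15 concentrations, co-dosed with a five-agent combination of auranofin, camptothecin, doxorubicin, rubitecan and topotecan.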

[5] = qHTS assay to identify small molecule inhibitors of chordoma cells - UCH-2 (AID 1259356); also: series mostly up to about 46 µM; % is scaled to controls: 0 for no effect and ±100 for the full control effect
[6] = biological target: Peroxisome proliferator-activated receptor alpha (Homo sapiens) (UniProt Q07869); assay: qHTS assay for small molecule agonists of the peroxisome proliferator-activated receptor alpha (PPARalpha) signaling pathway (AID 651778); settings: PathHunter PPARalpha complementation, chemiluminescence, 6 h; hits give high values; also: % of control where 0% means no effect
Procedure, shortened: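 Cells plated at 2,000/well and held overnight at 37 C, 5% CO2, then compound added by pin tool for 6 hr; after PathHunter detection reagent and 60 min at room temperature, chemiluminescence from enzyme complementation was read.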

[7] = biological target: Nuclear receptor ROR-gamma (Homo sapiens) (UniProt P51449); assay: qHTS assay for small molecule antagonists of the retinoid-related orphan receptor gamma (ROR-gamma) signaling pathway (AID 651802); also: series mostly up to about 92 µM; % is scaled to controls: 0 for no effect and ±100 for the full control effect; nearly all actives have a fitted effect of over 60% in size
Procedure, shortened: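 CHO cells carrying TET-inducible ROR-gamma and an ROR response element–luciferase reporter were exposed to compound, then induced with doxycycline. After 16hr at 37C, luminescence was read; lower signal indicates antagonism.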

[8] = qHTS assay for small molecule agonists of the antioxidant response element (ARE) signaling pathway measured by Nrf2-dependant transcriptional activity (AID 720636; active = well fitted curve in the direction sought with a large enough effect in the repeat runs; an effect the other way counts as inactive or inconclusive;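 also: HepG2 cells with an ARE-driven luciferase reporter; % of control where 0% means no effect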)
Procedure, shortened: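 Reporter gene assay, HepG2 ARE-luc: 16 hr compound, 37 C, 5% CO2; read-out luciferase luminescence.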

[9] = qHTS assay for small molecule antagonists of the retinoid-related orphan receptor gamma (ROR-gamma) signaling pathway - cell viability counter screen (AID 720652; active = well fitted curve in the direction sought with a large enough effect in the repeat runs; an effect the other way counts as inactive or inconclusive;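 also: series mostly up to about 92 µM; compound exposure lasted 16 hr before ATP read; % is scaled to controls: 0 for no effect and ±100 for the full control effect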)
Procedure, shortened: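 Counter screen in CHO cells carrying TET-inducible ROR-gamma and an ROR response element-luciferase reporter; cells plated 5 hr, compound pinned, doxycycline added, then 16 hr at 37 C. Viability read as intracellular ATP by CellTiter-Glo luminescence.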

[10] = qHTS assay for small molecule agonists of the antioxidant response element (ARE) signaling pathway measured by Nrf2-dependant transcriptional activity - cell viability counter screen (AID 720653; active = well fitted curve in the direction sought with a large enough effect in the repeat runs; an effect the other way counts as inactive or inconclusive; also: % is scaled to controls: 0 for no effect and ±100 for the full control effect); settings: ARE-bla HepG2 viability, CellTiter-Glo ATP luminescence, 16 h; hits give low values
Procedure, shortened: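 ARE-bla HepG2 cells (2,000/well) rested 5 hrs at 37C/5% CO2, then exposed to compounds in DMSO for 16 hrs. Viability was read in the same wells as intracellular ATP by luminescence, 30 min at room temperature after reagent addition.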

[11] = qHTS assay for cell viability of HEK293 cells (AID 743288); settings: ATP luminescence (CellTiter-Glo), 18 h, hits give low values; also: % is scaled to controls: 0 for no effect and ±100 for the full control effect; nearly all actives have a fitted effect of over 50% in size
Procedure, shortened: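 Parental HEK293 cells, 2,000 per well, preincubated at least 5 h at 37 C, then exposed to compounds in DMSO for 18 h at 37 C. Viability by CellTiter-Glo ATP luminescence after 30 min at room temperature.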

[12] = qHTS assay for cell viability of the p53RE-bla HCT-116 cell line (AID 743292); also: % is scaled to controls: 0 for no effect and ±100 for the full control effect; nearly all actives have a fitted effect of over 55% in size
Procedure, shortened: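 Readout: CellTiter-Glo luminescence after 30 min RT. Treatment: compounds in DMSO, 16 h, 37 C. Cells: CellSensor p53RE-bla HCT-116, 4,000/well, preincubated 5 h.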

Nuclear receptor ROR-gamma (Homo sapiens), sequence (P51449 whole entry, looked up): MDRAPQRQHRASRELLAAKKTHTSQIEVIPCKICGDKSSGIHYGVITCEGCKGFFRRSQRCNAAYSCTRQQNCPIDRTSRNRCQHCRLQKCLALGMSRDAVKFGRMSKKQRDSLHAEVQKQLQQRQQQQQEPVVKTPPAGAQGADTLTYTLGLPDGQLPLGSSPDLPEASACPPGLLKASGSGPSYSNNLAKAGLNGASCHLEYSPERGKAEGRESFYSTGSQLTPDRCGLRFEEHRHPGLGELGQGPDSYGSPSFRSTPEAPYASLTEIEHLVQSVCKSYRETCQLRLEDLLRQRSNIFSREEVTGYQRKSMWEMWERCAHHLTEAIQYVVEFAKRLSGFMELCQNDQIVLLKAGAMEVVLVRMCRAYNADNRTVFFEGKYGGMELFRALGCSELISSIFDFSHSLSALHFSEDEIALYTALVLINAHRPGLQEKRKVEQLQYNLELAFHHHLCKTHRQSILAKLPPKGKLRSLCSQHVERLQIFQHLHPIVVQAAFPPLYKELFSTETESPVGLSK
Peroxisome proliferator-activated receptor alpha (Homo sapiens), sequence (Q07869 whole entry, looked up): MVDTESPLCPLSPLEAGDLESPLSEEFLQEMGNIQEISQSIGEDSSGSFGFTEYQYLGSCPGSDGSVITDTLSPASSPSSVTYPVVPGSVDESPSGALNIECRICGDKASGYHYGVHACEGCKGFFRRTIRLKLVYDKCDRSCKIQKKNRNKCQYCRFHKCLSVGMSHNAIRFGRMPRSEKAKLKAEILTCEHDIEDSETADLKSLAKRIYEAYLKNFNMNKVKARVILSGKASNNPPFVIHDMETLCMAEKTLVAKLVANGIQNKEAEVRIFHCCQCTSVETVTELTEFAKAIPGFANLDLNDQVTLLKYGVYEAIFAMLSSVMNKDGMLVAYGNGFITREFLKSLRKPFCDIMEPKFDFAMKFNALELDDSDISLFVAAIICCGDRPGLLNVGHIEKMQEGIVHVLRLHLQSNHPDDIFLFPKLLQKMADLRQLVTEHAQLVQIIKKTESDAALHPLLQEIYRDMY

C[n+]1ccccc1/C=N/O
inactive: max response [1] 8.92% | outcome [2] | outcome [3] | outcome [4] | outcome [5]

CCN(CC)C(=O)c1cccc(C)c1
inactive: max response [6] -2.42% and -0.716% | outcome [7] | outcome [8] | outcome [9] | max response [10] -1.02% and 2.48% | max response [1] 18.7% | max response [11] 4.9% and -5.34% | outcome [12] | outcome [2] | outcome [3] | outcome [4] | outcome [5]

CC(=O)[C@@]1(O)CC[C@H]2[C@@H]3C[C@H](C)C4=CC(=O)C=C[C@]4(C)[C@@]3(F)[C@@H](O)C[C@@]21C
inactive: max response [1] -2.09% | outcome [2] | outcome [3] | outcome [4] | outcome [5]

CC(=O)Nc1ccc(C(=O)O)cc1
inactive: max response [6] -0.167% | outcome [7] | outcome [8] | outcome [9] | max response [10] -5.69% | max response [1] 7.86% | max response [11] -10.3% | outcome [12] | outcome [2] | outcome [3] | outcome [4] | outcome [5]

CC(=O)N[C@@H](Cc1ccc(O)cc1)C(=O)O
inactive: max response [1] -6.61% | outcome [2] | outcome [3] | outcome [4] | outcome [5]

CCN(CC)CCc1nc(-c2ccccc2)no1
inactive: max response [1] 1.91% | outcome [2] | outcome [3] | outcome [4] | outcome [5]

Cc1c(C(=O)NCCO)[n+](=O)c2ccccc2n1[O-]
inactive: max response [6] -1.31% | outcome [8] | max response [10] -7.99% | max response [1] 6.22% | max response [11] -4.66% | outcome [12] | outcome [2] | outcome [3] | outcome [4] | outcome [5]

Cc1cc(=O)[nH]c(=S)[nH]1
inactive: max response [6] -5.54% | outcome [7] | outcome [8] | outcome [9] | max response [10] 1.24% | max response [1] 4.75% | max response [11] -3.4% | outcome [12] | outcome [2] | outcome [3] | outcome [4] | outcome [5]

O=C1c2cccc(O)c2C(=O)c2c(O)cccc21
inactive: max response [6] -5.75% | outcome [7] | outcome [9] | max response [1] 2.37% | max response [11] -10.2% | outcome [12] | outcome [2] | outcome [3] | outcome [4] | outcome [5]

FC(F)(F)C(Cl)Br (stereo not drawn)
inactive: max response [6] -5.56% | outcome [8] | outcome [9] | max response [10] -1.89% | max response [1] -11.3% | max response [11] 6.13% | outcome [12] | outcome [2] | outcome [3] | outcome [4] | outcome [5]

CC[N+](C)(CC)CCOC(=O)C1c2ccccc2Oc2ccccc21
inactive: max response [1] 7.42% | outcome [2] | outcome [3] | outcome [4] | outcome [5]

CCN(CC)S(=O)(=O)c1ccc(C(=O)O)cc1
inactive: outcome [2] | outcome [3] | outcome [4] | outcome [5]

CCCCCC(N)=O
inactive: max response [6] -2.19% | outcome [7] | outcome [8] | outcome [9] | max response [10] -1.07% | max response [1] 2.77% | max response [11] 7.6% | outcome [12] | outcome [2] | outcome [3] | outcome [4] | outcome [5]

CC1CC(OC(=O)c2ccccc2O)CC(C)(C)C1 (stereo not drawn)
inactive: max response [6] -1.84% | outcome [8] | outcome [9] | max response [10] 0.684% | max response [1] -1.2% | max response [11] -5.44% | outcome [12] | outcome [2] | outcome [3] | outcome [4] | outcome [5]

CCCCCCCCCCCCCCCCN
inactive: max response [1] 6.4% | outcome [2] | outcome [3] | outcome [4] | outcome [5]

O=C(O)c1ccccc1OP(=O)(O)O
inactive: max response [1] -5.84% | outcome [2] | outcome [3] | activity, negative = inhibition [4] -7.01% [at 1.88 µM] | outcome [5]

O=C(O)c1ccccc1C(=O)Nc1ccc(S(=O)(=O)Nc2nccs2)cc1
inactive: max response [1] 31% | outcome [2] | outcome [3] | outcome [4] | outcome [5]

CCCC(O)C(CC)CO (stereo not drawn)
inactive: max response [6] -4.25% | outcome [7] | outcome [8] | outcome [9] | max response [10] 0.4% | max response [1] 0.642% | max response [11] -0.929% | outcome [12] | outcome [2] | outcome [3] | outcome [4] | outcome [5]

NC(=O)CC[C@@H](N)C(=O)O
inactive: max response [1] -2.82% | outcome [2] | outcome [3] | outcome [4] | outcome [5]

COCC(=O)Nc1c(I)c(C(=O)NCC(O)CO)c(I)c(C(=O)N(C)CC(O)CO)c1I (stereo not drawn)
inactive: max response [1] 10.5% | outcome [2] | outcome [3] | outcome [4] | outcome [5]

CC(=O)OCC(COC(C)=O)OC(C)=O
inactive: max response [6] 0.869% and -1.48% | outcome [7] | outcome [8] | outcome [9] | max response [10] -0.23% and 1.03% | max response [1] 41.8% | max response [11] 2.21% and 6.16% | outcome [12] | outcome [2] | outcome [3] | outcome [4] | outcome [5]
